Source: PubChem (National Center for Advancing Translational Sciences (NCATS))
ELG1 repair inh = blocks ELG1-dependent DNA repair in HEK293T cells | HEK293T ELG1-luciferase reporter, luminescence, 16 h; DNA damage induced by 5-fluorouridine | Potency, µM (series often up to 46.1 µM), inactives show at the top dose activity change, negative = inhibition, actives largely listed as inhibitors | hit rate 2.3% among 330,000 | AID 504467; further: on the % scale 0 is the no-effect control and ±100 the full control effect; nearly all actives have a fitted effect of over 55% in size
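Quantitative HTS, concentration-response format. 2,000 cells/well co-treated with 5-fluorouridine and compound, 16 hr in 5% CO2 at 37 °C; ONE-Glo luminescence read after 30 min.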
MCF10A rereplic = induces DNA re-replication in MCF 10a normal breast cells; AID 624296; MCF 10A DNA re-replication, Hoechst nuclear intensity, 48 h; Potency, µM (titrated, usually from 46.1 µM), inactives show top-dose activity, positive = re-replication, most hits filed as activators; hit rate 2.9% among 350,000; further: % of control where 0% means no effect; nearly all actives have a fitted effect of over 50% in size
SW480 rereplic = induces DNA re-replication in SW480 colon adenocarcinoma cells; AID 624297; SW480 DNA re-replication, Hoechst DNA content imaging, 48 h; Potency, µM (top dose mostly 46.1 µM), for inactives: at the top dose re-replication activation, hits mostly activators; hit rate 1.8% among 340,000; further: % of control where 0% means no effect; nearly all actives have a fitted effect of over 55% in size
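DNA re-replication was detected as more nuclei of elevated Hoechst intensity after 48 hr exposure to compound (23 nL pinned per well of 250 cells).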
A-T KAP1 phos = potential ataxia-telangiectasia treatment | Potency, µM (titrated, usually from 57.5 µM), without a hit: at the top dose activation, usual class: activators | hit rate 0.19% among 320,000 | F2112 A-T fibroblasts, KAP-1 phosphorylation AlphaLISA; neocarzinostatin DNA damage 30 min before lysis; further: % of control where 0% means no effect; nearly all actives have a fitted effect of over 45% in size
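hTERT-immortalized A-T patient fibroblasts (F2112), 500 cells/well in OPTI-MEM, 1% FBS, got compounds for 60 min, then NCS for 30 min at 37C. Lysates were then assayed for phospho-KAP-1 by AlphaLISA (anti-pKAP1 donor, anti-KAP1 acceptor beads), 6 hr at 25C.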
ELG1 genotox = inducers of genotoxicity in HEK293T ELG1-luciferase cells; AID 504466; HEK293T ELG1-luciferase reporter, luminescence, 16 h; Potency, µM (top dose mostly 46 µM), for inactives: at the highest dose activity change, positive = activation, actives largely listed as activators; hit rate 1.3% among 330,000; further: % of control where 0% means no effect; nearly all actives have a fitted effect of over 60% in size
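Genotoxic stress is detected as increased luminescence from luciferase-tagged ELG1 in HEK293T cells, measured with ONE-Glo after a 16 hr treatment at 37 °C.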
p53 reactivator = mutant p53 re-activation in reporter cells. AID 504706. H1299 p53-A138V BP100-luciferase reporter, luminescence, 24 h. Potency, µM (titrated, usually from 92.2 µM), without a hit: top-dose activity change, positive = activation, most hits filed as activators. hit rate 0.063% among 320,000; further: % of control where 0% means no effect; nearly all actives have a fitted effect of over 45% in size
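p53-null H1299 cells stably carrying temperature-sensitive p53-A138V and a BP100-luciferase reporter were pinned with compounds (4-point, 1:5 series) and held 24 hrs at 37 deg C. Luminescence was read 10 min after detection reagent.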
Starred values were filed as active, the others as inactive; ? = inconclusive; . = no result shown; [ ] = dose if it differs, or a comment. The list is not random: actives were taken first. Their share in the collection is about 7.1%. The call rests on the fitted dose curve; in most records, active means well fitted curve in the direction sought with a large enough effect; inconclusive means small, poorly fitted or top-dose-only effect, or another doubt; inactive means no such curve, though single readings can be large; an effect the other way counts as inactive or inconclusive. Potency means the concentration at half of the fitted maximal effect.

SMILES	ELG1 repair inh	MCF10A rereplic	SW480 rereplic	A-T KAP1 phos	ELG1 genotox	p53 reactivator
COc1ccc(C(=O)c2cc([N+](=O)[O-])ccc2N2CCCC2)cc1	?	1.5µM*	18µM*	0%	-1%	-8%
CSC1=NC(NCCCO)c2c(sc3c2CC(C)(C)OC3)N1 (stereo unspecified)	21µM*	12%	-2%	5%	-10%	-2%
Nc1ccc(S(=O)(=O)N2CCOCCOCCOCCOCCOCC2)cc1	-19%	-1%	1%	-13%	0%	10%
Cc1cc(N2CCCC2)nc2ccc(NC(=S)NCCCN3CCC(C)CC3)cc12	-25%	18µM*	?	0%	2%	-4%
C=CCNC(=S)N/N=C/c1ccc(OCc2ccccc2Cl)cc1	?	?	7.3µM*	-4%	3%	-2%
C/C(=N/N=C/c1ccc(N(C)C)cc1)c1ccccc1	?	?	0%	0%	0.37µM*	.
COc1c(Cl)cnn(-c2ccc(Cl)c(Cl)c2)c1=O	10%	23µM*	?	-12%	16%	7%
COc1ccc(-c2nc3ccccn3c2Cl)cc1	?	9%	-5%	-6%	1.2µM*	?
Cc1ccc(C(=O)OCC(=O)NCc2ccc(Cl)cc2Cl)o1	11%	?	-3%	1%	0%	-3%
COc1ccc(NC(=O)c2nc(C)c(C3(C)CC(c4ccccc4)=NO3)s2)cc1 (stereo unspecified)	?	3.7µM*	4.6µM*	27%	2%	10%
N/C(=N\OC(=O)COc1ccccc1Cl)c1ccccn1	?	12%	-3%	7%	9.2µM*	?
Cc1ccc(NC(=O)c2ccn(C)n2)c(Br)c1	?	-3%	-1%	.	5.2µM*	?
CC1(C)Cc2c(c(N3CCOCC3)nc3sc(-c4ccc(C(=O)O)o4)c(N)c23)CO1	2.6µM*	?	19%	12%	-6%	-4%
O=C(NC(=S)N1CCN(c2ccc(F)cc2)CC1)c1cccs1	-10%	-3%	?	-4%	-7%	0%
COc1cc([C@@H]2c3cc4c(cc3[C@@H](NC3CCN(Cc5ccccc5)CC3)[C@H]3COC(=O)[C@H]23)OCO4)cc(OC)c1O	?	.	.	?	2%	2%
Cc1cc(-c2ccccc2)cc(-c2ccccc2)[n+]1C	12µM*	4%	8%	3%	-8%	0%
CCOC(=O)N1CCN(C(=O)CSc2nc3c([nH]c4ccccc43)c(=O)n2CCOC)CC1	7.3µM*	-6%	5%	4%	-8%	-6%
O=C(NCCCN1CCOCC1)c1ccc(/C=C2\Oc3ccccc3N(Cc3ccccc3F)C2=O)cc1	-4%	5.2µM*	?	-1%	-3%	1%
CC(=O)c1ccc(NC(=O)C(C)O/N=C(\N)c2ccccc2)cc1 (stereo unspecified)	-1%	0%	-3%	28%	-3%	8%
O=C(COC(=O)c1cc(S(=O)(=O)N2CCOCC2)ccc1F)NCCc1ccc(F)cc1	0%	12%	?	-9%	1%	-1%
COc1cccc(-c2nc(CS(=O)(=O)CC(=O)Nc3ccccc3Cl)c(C)o2)c1	-6%	4%	0%	-5%	-4%	10%
CC(C)NC(=O)c1c(O)c2cccc3c2n(c1=O)CCC3	-1%	-2%	-42%	12%	0%	.
COc1ccc(/C=N/N=C2/CC(C)(C)Cc3n[nH]c(=O)cc32)cc1	-11%	-2%	-8%	2%	2%	0%
CCCN(CCC)CC(O)CN(c1ccccc1)S(=O)(=O)c1ccc(C)cc1 (stereo unspecified)	16%	12%	?	.	-9%	2%
CCN1C(=NCCCCO)N[C@@H](c2ccccc2)C(C(=O)OC)=C1C	.	.	.	1%	.	.
SMILES	ELG1 repair inh	MCF10A rereplic	SW480 rereplic	A-T KAP1 phos	ELG1 genotox	p53 reactivator
CC(C)c1ccc(S(=O)(=O)N2CCC(C(=O)N3CCN(c4cccc(Cl)c4)CC3)CC2)cc1	.	?	4%	.	.	.
CSc1ccc(/C=N/NC(=O)c2ccc(O)cc2)cc1	?	-8%	-2%	-3%	?	?
CCOC(CCn1c(SCC(=O)Nc2cc(C)on2)nc2ccccc2c1=O)OCC	21µM*	2%	2%	1%	-4%	0%
COc1ccc(/C=C/CN2CCC(n3nccc3NC(=O)C3CC3)CC2)cc1	?	3%	-3%	3%	1%	27%
CCNc1nc2c(c(=O)n(C)c(=O)n2C)n1CCCc1ccccc1	?	?	23µM*	-1%	-2%	.
O=C(CSc1cn(Cc2ccccc2)c2ccccc12)N1CCOCC1	?	-5%	5%	5%	18µM*	26%
Cc1ccc(N2C(=O)c3cccc4c(N5CCN(C)CC5)ccc(c34)C2=O)c2cccnc12	?	-9%	-5%	0%	-5%	-15%
CCOC(=O)CC1=NN(c2ccccc2)C(=O)/C1=C\c1ccc(OC)cc1OC	?	10µM*	?	-3%	10%	-6%
CCn1ccc(C(=O)Nc2ccccc2Cl)n1	?	4%	?	-2%[11.5 µM]	8.2µM*	4%
O=C(c1cncc(Br)c1)N1CCc2ccccc2C1	5.8µM*	0%	-1%	.	-18%	-5%
CNC(=O)c1c(NC(=O)c2nc3ccccc3s2)sc2c1CCC2	?	.	.	-1%	4.6µM*	?
Cc1ccc(-n2nc(C(=O)c3ccccc3)n3c(=O)c(Cc4ccccc4)nnc23)cc1	.	-4%	5%	.	.	.
CCN(CC(=O)NC(C)(C)C)C(=O)CN1c2cccc3cccc(c23)S1(=O)=O	-2%	-16%	?	2%	-3%	-3%
COc1ccc(CCC(=O)OCC(=O)NC(=O)c2ccc(Cl)cc2)cc1	27%	7%	-1%	-4%	0%	-1%
COc1cc2ccc(=O)oc2c(O)c1OCC=C(C)C	?	-10%	2.1µM*	4%	?	19%
Cc1ccc(-c2nn(-c3ccc(F)cc3)cc2C(=O)N(C)CC(=O)Nc2ccc(N3CCOCC3)cc2)cc1	?	-2%	-59%	-4%	3%	7%
CN(CC(=O)Nc1cccc(S(=O)(=O)N2CCCC2)c1)CC(=O)Nc1ccc(F)c(F)c1F	.	0%	2%	.	.	.
